Assay outcomes (PubChem)
In the library only some 1.7% were active in any assay of this set; here they are far more common.
HEK293 tox: cytotoxic in the GLP-1 receptor inverse agonist counter-screen | 0.13% of 410,000 active | HEK293 cAMP-luciferase reporter cells, luminescence, 24 h | Potency, µM (top dose mostly 38.3 µM), most hits filed as inhibitors;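 note: loss of luciferase light is scored as toxicity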
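To flag toxic compounds, the library was rerun on cells for 24 hr at 37 deg C and 5% CO2. Viability-linked luminescence was captured 12 min after adding luciferase detection reagent.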
GLP1R inv ag: acts as inverse agonist at human GLP-1 receptor. P43220. HEK293 GLP-1R CRE-luciferase, luminescence, 24 h; GLP-1R form is constitutively active. Potency, µM (top dose mostly 38.3 µM), most hits filed as inhibitors. 1.6% of 410,000 active; note: nearly all actives have a fitted effect of over 55% in size
Target sequence (P43220 whole entry, looked up): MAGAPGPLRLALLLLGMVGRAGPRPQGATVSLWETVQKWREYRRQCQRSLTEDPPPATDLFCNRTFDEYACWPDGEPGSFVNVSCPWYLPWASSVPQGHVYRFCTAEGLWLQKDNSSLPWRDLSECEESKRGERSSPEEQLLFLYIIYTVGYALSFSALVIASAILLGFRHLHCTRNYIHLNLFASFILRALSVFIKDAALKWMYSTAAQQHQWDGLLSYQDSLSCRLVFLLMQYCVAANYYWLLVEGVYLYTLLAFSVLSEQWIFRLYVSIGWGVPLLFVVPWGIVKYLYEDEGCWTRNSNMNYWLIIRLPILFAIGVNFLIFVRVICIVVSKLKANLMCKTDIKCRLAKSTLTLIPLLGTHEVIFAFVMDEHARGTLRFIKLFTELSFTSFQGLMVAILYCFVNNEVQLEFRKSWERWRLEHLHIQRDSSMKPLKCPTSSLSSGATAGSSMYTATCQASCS
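GLP-1R inverse agonism mode: basal reporter luminescence in engineered HEK293 cells measured after one day of compound exposure at 37 deg C, with a 12 min room-temperature detection step.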
RGS4 inhibitor: human RGS4 inhibition | P49798 | Transcreener GDP fluorescence polarization, RGS4-accelerated GTP hydrolysis | Potency, µM (doses to about 114 µM), hits mostly inhibitors | 0.039% of 390,000 active | AID 504845; note: nearly all actives have a fitted effect of over 75% in size
Target sequence (P49798 whole entry, looked up): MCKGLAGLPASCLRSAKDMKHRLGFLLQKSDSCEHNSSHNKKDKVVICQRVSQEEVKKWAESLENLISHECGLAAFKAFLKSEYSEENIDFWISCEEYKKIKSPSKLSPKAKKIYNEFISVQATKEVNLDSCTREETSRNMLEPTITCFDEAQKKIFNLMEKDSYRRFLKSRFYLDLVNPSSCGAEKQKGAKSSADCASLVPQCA
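MLSMR compounds (23 nl, pin-transferred) preincubated 10 min at room temperature with a 500nM (2x) first reagent, then RGS4 at 900nM (2x) plus Transcreener GDP mix added; fluorescence polarization (620/688 nm) read before and after 90 min at 30 °C.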
GLP-1R agonist: activates the human GLP-1 receptor; Potency, µM (top dose mostly 45.6 µM), hits mostly activators; P43220; 0.007% of 380,000 active; HEK293 GLP-1R CRE-luciferase, luminescence, 4-6 h; cells express a hypersensitive GLP-1R form
PTHR1 ag: agonists of human PTHR1 parathyroid hormone receptor; Potency, µM (series often up to 115 µM), actives largely listed as activators; HEK293 GP2 PTHR1 cells, GloSensor cAMP luminescence, 1 h; Q03431; 0.075% of 410,000 active; AID 743266; note: nearly all actives have a fitted effect of over 55% in size
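HEK-293-derived GP2 cells expressing PTHR1 and a GloSensor cAMP reporter, 3,000/well, plated overnight, given luciferin plus IBMX (each 0.5 mM as added) for 1 h at 37 °C, then compound for 1 h at 37 °C. Luminescence was read after 15 min at room temperature.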
Hits are given with their value; [ ] = dose if it differs, or a comment. Calls come from the whole dose curve; as a rule, active = well fitted curve in the direction sought with a large enough effect; inconclusive = small, poorly fitted or top-dose-only effect, or another doubt; inactive = no such curve, though single readings can be large; an effect the other way counts as inactive or inconclusive.

For CCCS(=O)(=O)c1ncc(Cl)c(C(=O)N(Cc2ccccc2)Cc2ccco2)n1 the results were HEK293 tox 10µM, GLP1R inv ag 12.6µM, RGS4 inhibitor inconclusive and PTHR1 ag inactive.
CN1CCC(N(C)C(=O)c2sc3cc(F)ccc3c2Cl)CC1 was read as HEK293 tox inactive, GLP1R inv ag 7.1µM, RGS4 inhibitor inactive, GLP-1R agonist inactive and PTHR1 ag inactive.
For Cc1cc(C(=O)NNC(=O)/C=C/c2ccco2)c(C)o1 the results were HEK293 tox inactive, GLP1R inv ag inactive, RGS4 inhibitor inactive, GLP-1R agonist inactive and PTHR1 ag inactive.
For CC(C)N(CC(N)=O)C(=O)c1sc2cc(F)ccc2c1Cl the results were HEK293 tox inactive, GLP1R inv ag inactive, RGS4 inhibitor inactive, GLP-1R agonist inactive and PTHR1 ag inactive.
Screening Cc1ccc(C)c(CN2C(=O)c3ccccc3S(=O)c3ccc(C(=O)NCCC4=CCCCC4)cc32)c1 (stereo not given) returned HEK293 tox inactive, GLP1R inv ag inactive, RGS4 inhibitor inactive, GLP-1R agonist inactive and PTHR1 ag inactive.
Screening CC(=O)c1c(-c2ccccc2)c2cc(Cl)ccc2[nH]c1=O returned HEK293 tox inactive, GLP1R inv ag inactive, RGS4 inhibitor inactive, GLP-1R agonist inactive and PTHR1 ag inactive.
`CCOc1ccc(OCC)c(NC(=O)CN2CCN(c3cc(C)ccc3C)CC2)c1` gave HEK293 tox inconclusive, GLP1R inv ag 13µM, RGS4 inhibitor inactive, GLP-1R agonist inactive and PTHR1 ag inactive.
For Cc1ccc(S(=O)(=O)N2CCN(C(=O)CSc3ncc(C(F)(F)F)cc3Cl)CC2)cc1 the results were HEK293 tox inactive, GLP1R inv ag 10µM, RGS4 inhibitor inactive, GLP-1R agonist inactive and PTHR1 ag inactive.
Screening CCCCn1c(N)c(N(Cc2ccccc2OC)C(=O)COc2ccc(C)cc2)c(=O)[nH]c1=O returned HEK293 tox inactive, GLP1R inv ag inactive, RGS4 inhibitor inactive, GLP-1R agonist inactive and PTHR1 ag inactive.
Screening COc1ccc(-c2onc(C)c2C)cc1S(=O)(=O)NCc1ccc(Br)cc1 returned HEK293 tox inactive, GLP1R inv ag inactive, RGS4 inhibitor inactive and PTHR1 ag inactive.
Screening CC(C)c1ccc(NC(=O)CN2C(=O)C3(SCC(=O)N3c3ccc(F)cc3)c3ccccc32)cc1 (stereo not given) returned HEK293 tox inactive, GLP1R inv ag inconclusive, RGS4 inhibitor inactive, GLP-1R agonist inactive and PTHR1 ag inactive.
Screening CCCCNC(=S)N1CCN(C(c2ccccc2)c2ccccc2)CC1 returned HEK293 tox inactive, GLP1R inv ag 8.91µM, RGS4 inhibitor inactive, GLP-1R agonist inactive and PTHR1 ag inactive.
`N/C(Cc1ccccc1)=N\OC(=O)c1cccc2ccccc12` gave HEK293 tox 10µM, GLP1R inv ag 12.6µM, RGS4 inhibitor inactive, GLP-1R agonist inconclusive and PTHR1 ag inactive.
Screening CN1CCN(c2ncnc3scc(-c4ccccc4Cl)c23)CC1 returned HEK293 tox inactive, GLP1R inv ag 1.41µM, RGS4 inhibitor inactive, GLP-1R agonist inactive and PTHR1 ag inactive.
`CC1(c2ccccc2)CC(C)(C)N2C(=O)C3(C(C#N)=C(N)Oc4cc(O)ccc43)c3cccc1c32` (stereo not given) gave HEK293 tox inconclusive, GLP1R inv ag 5.62µM, RGS4 inhibitor inactive, GLP-1R agonist inactive and PTHR1 ag inactive.
`Cc1ccc(-n2nnnc2SCC(=O)Nc2ccc(N3CCN(C)CC3)cc2)c(C)c1` gave HEK293 tox inactive, GLP1R inv ag 3.5µM, RGS4 inhibitor inactive, GLP-1R agonist inactive and PTHR1 ag inactive.
`FC(F)(F)c1nc(-c2cccs2)ncc1-c1nnnn1-c1ccc(Cl)cc1` gave HEK293 tox inactive, GLP1R inv ag 7.08µM, RGS4 inhibitor inactive, GLP-1R agonist inactive and PTHR1 ag inactive.
For Cc1ccccc1Nc1nc2ccccc2s1 the results were HEK293 tox inactive, GLP1R inv ag 11µM, RGS4 inhibitor inactive, GLP-1R agonist inactive and PTHR1 ag inactive.
Screening CN(C)c1ccc(/C=C2/C[N+](C)(C)C/C(=C/c3ccc(N(C)C)cc3)C2=O)cc1 returned HEK293 tox 8.91µM, GLP1R inv ag inactive, RGS4 inhibitor inconclusive, GLP-1R agonist inactive and PTHR1 ag inactive.
For CCOc1ccc(CCN2C(=S)N([C@@H](CC(C)C)CN3CCC[C@@H]3CN3C(=S)NC[C@@H]3CC(C)C)C[C@@H]2Cc2ccc(O)cc2)cc1 the results were HEK293 tox inactive, GLP1R inv ag inconclusive, GLP-1R agonist inactive and PTHR1 ag inactive.
Screening CCOC(=O)c1ccc(Oc2nc(NC(C)(C)C)nc(N(C)C)n2)cc1 returned HEK293 tox inactive, GLP1R inv ag 7.9µM, RGS4 inhibitor inactive, GLP-1R agonist inactive and PTHR1 ag inactive.
`O=C(CN1C(=O)C2CCCCN2c2ccc(C(=O)N3CCCC3)cc21)NCc1ccccc1` (stereo not given) gave HEK293 tox inactive, GLP1R inv ag inactive, RGS4 inhibitor inactive and PTHR1 ag inactive.
Cc1ccc(SCCNC(=S)Nc2cc(C)cc(C)c2)cc1 was read as HEK293 tox inconclusive, GLP1R inv ag 7.94µM, RGS4 inhibitor inactive, GLP-1R agonist inactive and PTHR1 ag inactive.
For CCS(=O)(=O)c1nc(S(=O)(=O)c2ccc(C)cc2)c(NCC(C)C)s1 the results were HEK293 tox inactive, GLP1R inv ag inactive, RGS4 inhibitor inactive and PTHR1 ag inactive.
Screening O=C(CSCc1ccc(F)cc1)N1CCc2c([nH]c3ccccc23)C1c1ccccc1 (stereo not given) returned HEK293 tox inactive, GLP1R inv ag 7.9µM, RGS4 inhibitor inactive and PTHR1 ag inactive.
Screening Cc1cccc(Oc2nc(-c3ccccn3)nc3ccccc23)c1 returned HEK293 tox inconclusive, GLP1R inv ag 1.3µM, RGS4 inhibitor inactive, GLP-1R agonist inactive and PTHR1 ag inactive.
For O=[N+]([O-])c1ccccc1S(=O)(=O)N1CCN(c2nc(-c3cccs3)nc3ccccc23)CC1 the results were RGS4 inhibitor inactive.
Screening COc1cccc(C(=O)Nc2ccc(S(=O)(=O)N(Cc3ccccc3)c3ccccc3)cc2)c1 returned HEK293 tox inactive, GLP1R inv ag inconclusive, RGS4 inhibitor inactive and PTHR1 ag inactive.
`CC(C)Oc1ccc(S(=O)(=O)N2CCCCC2)cc1NC(=O)C1=COCCO1` gave HEK293 tox inactive, GLP1R inv ag inconclusive, RGS4 inhibitor inactive, GLP-1R agonist inactive and PTHR1 ag inactive.
Screening CN(C)C(CNC(=O)c1cc(S(=O)(=O)N(C)c2ccccc2)ccc1Cl)c1ccccc1 (stereo not given) returned HEK293 tox inactive, GLP1R inv ag 10µM, RGS4 inhibitor inactive, GLP-1R agonist inactive and PTHR1 ag inactive.
